Measurements from PubChem BioAssay (NCATS).
Records with an inconclusive call do not appear. Where a call stands in place of a potency, no number is given. Unmarked numbers belong to inactive results. The source made the active and inactive calls. The call rests on the fitted dose curve; in most records, active means well fitted curve in the direction sought with a large enough effect; inconclusive means small, poorly fitted or top-dose-only effect, or another doubt; inactive means no such curve, though single readings can be large; an effect the other way counts as inactive or inconclusive. Where a SMILES comes first, the peptide text is derived from it. The star is where a group is joined. PhAc = O=C(Cc1ccccc1)*

Experiments:
[1] = P-glycoprotein substrates identified in KB-8-5-11 adenocarcinoma cell line, qHTS therapeutic library screen (AID 1346987); further: nearly all actives have a fitted effect of over 65% in size; on activity change, negative = cytotoxicity: series mostly up to about 44 µM
Procedure, shortened: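 KB-8-5-11: colchicine-selected sub-line of KB-3-1 over-expressing P-gp; assay medium lacked colchicine. 72 h drug exposure at 37 degree C, CellTiter-Glo.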

[2] = test system: Zika virus NS2B-NS3 protease (unlinked complex); assay: Primary screen GU Rhodamine qHTS for Zika virus inhibitors: Unlinked NS2B-NS3 protease assay (AID 1347159); further: nearly all actives have a fitted effect of over 60% in size; further: potency means the concentration at half of the fitted maximal effect
Procedure, shortened: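 Compounds, tested up to 114 microM, were incubated for 15 minutes with 25 nM unlinked NS2B-NS3 protease at pH 8.0. Cleavage of 1.5 microM Rhodamine110 substrate was then followed by fluorescence for 15 minutes.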

[3] = test system: Zika virus NS2B-NS3 protease (linked construct); assay: Primary screen NINDS Rhodamine qHTS for Zika virus inhibitors (AID 1347160); further: nearly all actives have a fitted effect of over 55% in size
Procedure, shortened: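 Percent inhibition, normalized to uninhibited and enzyme-free controls, is fitted to a 4-parameter Hill equation. Fluorescence change comes from a 15-min cleavage of 1.5 microM bis-peptide Rhodamine110 substrate by 25 nM linked NS2B-NS3 at room temperature.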

CCCN1CCC[C@@H](c2cccc(S(C)(=O)=O)c2)C1
Potency [1]: inactive | Potency [2]: inactive | Potency [3]: inactive

CCC1=C(C)C(=O)C(C)CC12C(=O)CCC2C(=O)O (configuration not stated)
Potency [1]: inactive | Potency [2]: inactive | Potency [3]: inactive

COc1cc(/C=C/C(=O)OC[C@H]2O[C@@H](OC3OC=C(C(=O)O)C4C(O)CC(C)(O)C34)[C@H](O)[C@@H](O)[C@@H]2O)cc(OC)c1O (some centres not stated)
Potency [1]: inactive | Potency [2]: inactive | Potency [3]: inactive

C=C1CC23CC1CCC2C12OC(=O)C(C)(C(O)CC1O)C2C3C(=O)O (configuration not stated)
Potency [1]: inactive | Potency [2]: inactive

O=C(OCC(O)CO[C@@H]1O[C@H](C(=O)O)[C@@H](O)[C@H](O)[C@H]1O)c1ccccc1 (some centres not stated)
Potency [1]: inactive | Potency [2]: inactive

CCCCS(=O)(=O)NC(Cc1ccc(OCCCCC2CCNCC2)cc1)C(=O)O (configuration not stated)
Potency [1]: inactive | Potency [2]: inactive | Potency [3]: inactive

CC1CCC2(C)CCC3(C)C(=CCC4C5(C)CCC(O)C(C)(C(=O)O)C5CCC43C)C2C1C (configuration not stated)
Potency [1]: inactive | Potency [2]: 8.91 µM (active)

C=Cc1ccc(O[C@@H]2O[C@H](CO[C@@H]3O[C@@H](C)[C@H](O)[C@@H](O)[C@H]3O)[C@@H](O)[C@H](O)[C@H]2O)cc1
Potency [1]: inactive | Potency [2]: inactive

C[C@@H]1[C@H]2[C@H](O[C@@H]3O[C@H](CO)[C@@H](O)[C@H](O)[C@H]3O)OC=C(C(=O)O)[C@H]2C[C@@H]1OC(=O)/C=C/c1ccc(O)cc1
Potency [1]: inactive | Potency [2]: 31.6 µM (active)

CC1CCC2C(C(=O)O)=CC3(O)CC(C)(C)CC123 (configuration not stated)
Potency [1]: inactive | Potency [2]: inactive | Potency [3]: inactive

CC1(C)C[C@H]2C=C(C=O)[C@]3(C(=O)O)C[C@]3(C)[C@H]2C1
Potency [1]: inactive | Potency [2]: 22.4 µM (active)

CC1(C(=O)O)CCCC2(C)C3CC4C5CC3(CCC12)CC45C (configuration not stated)
Potency [1]: inactive | Potency [2]: 10 µM (active)

COC(=O)C1=CO[C@@H](O[C@@H]2O[C@H](CO)[C@@H](O)[C@H](O)[C@H]2O)[C@H]2[C@@H]1[C@H](O)[C@H](O)[C@]2(C)O
Potency [1]: inactive | Potency [2]: inactive

CC1CC(=O)C2C(O)(C1)CC(O)C13OC1c1c(O)cccc1C(=O)C23O (configuration not stated)
Potency [1]: inactive | Potency [2]: inactive | Potency [3]: inactive

COc1ccc(CC(NC(C)=O)C(=O)O)cc1 (configuration not stated)
Potency [1]: inactive | Potency [2]: 31.6 µM (active)

CCOC(=O)CNC(=O)[C@@H]1CCCN1C(=O)Cc1ccccc1 (PhAc-Pro-Gly-OEt)
Potency [1]: inactive | Potency [2]: inactive

COc1ccc2c(c1)C=C1Cn3c-2c(C2CCCCC2)c2ccc(cc23)C(=O)NS(=O)(=O)N(C)CCOCCN(C)C1=O
Potency [1]: inactive | Potency [2]: 2.51 µM (active)

CC(=O)O[C@H]1C[C@@]2(C)[C@@H](CC[C@H]3[C@@]4(C)C=CC(=O)[C@@H](C)[C@@H]4[C@H](OC(C)=O)C(=O)[C@@]32C)/C1=C(\CCC=C(C)C)C(=O)O
Potency [1]: inactive | Potency [2]: inactive

CC(=O)O[C@H]1[C@H](OC(=O)C(C)C)[C@]2(C)OC3(CC[C@]2(C)[C@H]2CCC[C@]4(CO4)[C@]12C)COC(=O)C3 (some centres not stated)
Potency [1]: inactive | Potency [2]: inactive | Potency [3]: inactive

C/C1=C\CC(C)(C)/C=C/C/C(C(=O)O)=C/CC1
Potency [1]: inactive | Potency [2]: 14.1 µM (active)

C[C@]12CCC[C@](C)(C(=O)O)C1[C@@H](O)[C@@H](O)C13CC(CCC12)C(CO)(O[C@@H]1O[C@H](CO)[C@@H](O)[C@H](O)[C@H]1O)C3 (some centres not stated)
Potency [1]: inactive | Potency [2]: inactive

CC(C)c1ccc2c(c1)CCC1[C@](C)(C(=O)O)CCC[C@]21C (some centres not stated)
Potency [1]: inactive | Potency [2]: 20 µM (active)

C=C1CCC[C@]2(C)CC[C@@](O)(C(=C)C(=O)O)C[C@@H]12
Potency [1]: inactive | Potency [2]: 11.2 µM (active)

CCC[C@H](N[C@@H](C)C(=O)N1[C@H](C(=O)O)C[C@@H]2CCCC[C@@H]21)C(=O)O
Potency [1]: inactive | Potency [2]: inactive

CC1(C)C(=O)CCC2(C)C1C(O)C=C1COC(=O)C12O (configuration not stated)
Potency [1]: inactive | Potency [2]: inactive

CC1(C)CC[C@]2(C(=O)O)CC[C@]3(C)C(=CCC4[C@@]5(C)CC[C@H](O[C@H]6O[C@H](C(=O)O)[C@@H](O)[C@H](O[C@@H]7O[C@H](CO)[C@H](O)[C@H](O)[C@H]7O)[C@H]6O)C(C)(C)C5CC[C@]43C)[C@@H]2C1 (some centres not stated)
outcome [1]: inactive [at 9.29 µM] | Potency [2]: 8.91 µM (active)

CC(/C=C/C=C(\C)C(=O)O[C@@H]1O[C@H](CO[C@@H]2O[C@H](CO)[C@@H](O)[C@H](O)[C@H]2O)[C@@H](O)[C@H](O)[C@H]1O)=C\C=C\C=C(C)\C=C\C=C(/C)C(=O)O[C@@H]1C[C@](O)(C(=O)O)C[C@@H](O)[C@H]1OC(=O)/C=C/c1ccc(O)c(O)c1
activity change, negative = cytotoxicity [1]: 3.01% [at 9.29 µM] | Potency [2]: 1.78 µM (active)

C=CC(C)(O)CC/C=C(\C)C1CC=C(C)C(=O)O1 (configuration not stated)
Potency [1]: inactive | Potency [2]: inactive | Potency [3]: inactive

COc1cccc(C)c1C(=O)O[C@@H]1C[C@H](O[C@H]2[C@H](O)C[C@H](O[C@@H]3CCC[C@H]4[C@H]3C=C[C@@H]3CCCC/C=C/[C@H]5C=C(C(=O)O)[C@@H](C)C[C@@]56OC(=O)C(=C6O)OC(=O)[C@@]34C)O[C@@H]2C)O[C@H](C)[C@H]1O
outcome [1]: inactive [at 9.29 µM] | Potency [2]: inactive

CNC(C)C(=O)NC(C(=O)N1CCCC1C(=O)Nc1cccc2ncccc12)C(C)C (configuration not stated)
Potency [1]: inactive | Potency [2]: inactive

CC(=O)OCC1OC(OC2COC(OC3COC(OC4C(OC5C(CO)OC(OC6CCC7(C)C(CCC8(C)C7CC=C7C9CC(C)(C)CCC9(C(=O)OC9OC(CO)C(O)C(O)C9OC9OCC(OC%10OCC(O)(CO)C%10O)C(O)C9O)C(O)CC78C)C6(C)C)C(O)C5O)OCC(O)C4O)C(O)C3O)C(O)C2O)C(OC(=O)/C=C/c2ccccc2)C(O)C1OC(C)=O (configuration not stated)
activity change, negative = cytotoxicity [1]: 0.531% [at 5.11 µM] | activity change, negative = inhibition [2]: 8.67% [at 19.1 µM] | Potency [3]: inactive

CC1=C(C)C(=O)OC(C(C)C2C(O)CC3C4C5OC5C5(O)CC(OC6OC(CO)C(OC7OC(C)C(O)C(O)C7O)C(O)C6O)CC(O)C5(C)C4CCC32C)C1 (configuration not stated)
Potency [1]: inactive | Potency [2]: inactive | Potency [3]: inactive

Cc1nc2cc(-c3cc(F)cc(C#N)c3)ccc2s1
Potency [1]: inactive | Potency [2]: inactive | Potency [3]: inactive

C[C@@H]1C[C@@H](O)[C@@]2(CO)C(CO)=CCC[C@@H]2[C@@]12C[C@@H](c1ccoc1)OC2=O
Potency [1]: inactive | Potency [2]: inactive | Potency [3]: inactive

Cc1cccc(NC(=O)CN2CCC(c3ccccn3)CC2)c1
Potency [1]: inactive | Potency [2]: inactive | Potency [3]: inactive

O=C(O)c1cc(O[C@@H]2O[C@H](CO)[C@@H](O)[C@H](O)[C@H]2O)ccc1O
Potency [1]: inactive | Potency [2]: inactive | Potency [3]: inactive

CC1=CCC(O)C2(C)CCC3C(C)C(=O)OC3C12 (configuration not stated)
Potency [1]: inactive | Potency [2]: inactive | Potency [3]: inactive

COc1cc(C2OCC3(O)C(c4ccc(O[C@@H]5O[C@H](CO)[C@@H](O)[C@H](O)[C@H]5O)c(OC)c4)OCC23O)ccc1O (some centres not stated)
Potency [1]: inactive | Potency [2]: inactive | Potency [3]: inactive

COc1cc2c(cc1OC)N1C(=O)C[C@@]34C=CC[N@+]5([O-])CC[C@H]2[C@H](CC3)[C@@]145
Potency [1]: inactive | Potency [2]: inactive | Potency [3]: inactive

COc1c(C)c(OCC(O)C(C)(C)O)cc2c1CNC2=O (configuration not stated)
Potency [1]: inactive | Potency [2]: inactive | Potency [3]: inactive

CC1=CCC2C(C)(C)CCCC2(C)C1CC12OC1C(O)C(CO)=CC2O (configuration not stated)
Potency [1]: inactive | Potency [2]: inactive | Potency [3]: inactive

CC1OC(O[C@@H]2[C@@H](O)[C@H](OC(=O)[C@]34CCC(C)(C)C[C@H]3C3=CCC5[C@@]6(C)CC[C@H](O[C@@H]7O[C@H](C(=O)O)[C@@H](O)[C@H](O[C@@H]8OC[C@@H](O)[C@H](O)[C@H]8O)[C@H]7O[C@@H]7O[C@H](CO)[C@H](O)[C@H](O)[C@H]7O)[C@@](C)(C=O)C6CC[C@@]5(C)[C@]3(C)C[C@H]4O)O[C@H](C)[C@@H]2OC2OC(C)C(OC3OCC(O)C(O)C3O)C(O)C2O)C(O)C(O)C1O (some centres not stated)
outcome [1]: inactive [at 9.29 µM] | activity change, negative = inhibition [2]: 7.56% [at 19.1 µM] | Potency [3]: inactive

CC1(C)CC[C@]2(C(=O)O[C@@H]3O[C@H](CO)[C@@H](O)[C@H](O)[C@H]3O)CC[C@]3(C)C(=CCC4[C@@]5(C)CC[C@H](O[C@@H]6O[C@H](C(=O)O)[C@@H](O[C@@H]7O[C@H](CO)[C@@H](O)[C@H](O)[C@H]7O)[C@H](O)[C@H]6O[C@@H]6O[C@H](CO)[C@@H](O)[C@H](O)[C@H]6O)C(C)(C)C5CC[C@]43C)C2C1 (some centres not stated)
outcome [1]: inactive [at 9.29 µM] | Potency [2]: inactive | Potency [3]: inactive

COc1cc(CO)cc(OC)c1O[C@@H]1O[C@H](CO)[C@@H](O)[C@H](O)[C@H]1O
Potency [1]: inactive | Potency [2]: inactive | Potency [3]: inactive

COc1cc(O)c2c(c1)C1(OC2=O)C(C)=CC(=O)C1O (configuration not stated)
Potency [1]: inactive | Potency [2]: inactive | Potency [3]: inactive

COc1ccc(C2OCC3C(c4cc(OC)c5c(c4)OCO5)OCC23)cc1OC (configuration not stated)
Potency [1]: inactive | Potency [2]: inactive | Potency [3]: inactive

CCC(C)C(=O)OC[C@H]1O[C@H](O[C@H]2O[C@H](CO)[C@@H](O)[C@H](O)[C@H]2O)[C@H](O)[C@@H](O)[C@@H]1O (some centres not stated)
Potency [1]: inactive | Potency [2]: inactive | Potency [3]: inactive

CC1(CO)CCCC2(C)C1C(OC(=O)c1ccccc1)CC1C(=O)OCC12O (configuration not stated)
Potency [1]: inactive | Potency [2]: inactive | Potency [3]: inactive

COc1cc(C(C)=O)ccc1O[C@@H]1O[C@H](CO)[C@@H](O)[C@H](O)[C@H]1O
Potency [1]: inactive | Potency [2]: inactive | Potency [3]: inactive

C=C(CCO)C(=O)OCC1OCC(OC(=O)C(=C)CCO[C@@H]2O[C@H](CO)[C@@H](O)[C@H](O)[C@H]2O)C(O)C1O (some centres not stated)
Potency [1]: inactive | Potency [2]: inactive | Potency [3]: inactive

CC(C)C1C(OC(=O)/C=C/c2ccccc2)CC2(C)OC2CCC2(C)OC2C1O (configuration not stated)
Potency [1]: inactive | Potency [2]: inactive | Potency [3]: inactive

CC1(C(=O)O)CCCC2(C)C3CCC4CC3(CCC12)CC4(O)CO (configuration not stated)
Potency [1]: inactive | Potency [2]: inactive | Potency [3]: inactive

CCC(C)C(=O)O[C@H]1[C@@H](O[C@H]2O[C@H](CO)[C@@H](O)[C@H](O)[C@H]2O)O[C@H](CO)[C@@H](O)[C@@H]1O (some centres not stated)
Potency [1]: inactive | Potency [2]: inactive | Potency [3]: inactive
